Molecules are shown by their SMILES. Several values for one entry are separate records, joined by “and”; a condition that tells them apart may be missing. Identical values can stand only once. Counter-ions that a name gives are not always drawn. ± gives the standard deviation of the averaged measurements.

Consider 30 molecules from the supplement of paper PMC8866396.

One test has as its system IL-6-GFP PC-9GR. The test can be described thus: cell viability (CCK-8 OD) relative to DMSO control (fraction of control); higher = more viable cells. The conditions noted are these: compound concentration: 10 uM; treatment time: 48 h. The method, boiled down: (§1)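 PC-9 and PC-9GR lung cancer cells carrying a lentiviral construct that overexpresses IL-6-GFP were seeded in 96-well plates at 3000 cells/well. Every compound in a purchased 510-compound library was applied at a final 10 μM for 48 h, and a parallel set of plates was kept for GFP imaging. Cell viability was read by CCK-8 absorbance, taking each well's optical density as a ratio to the vehicle control well. Two independent replicates were run.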

In another test the test system is IL-6-GFP PC-9. Described as above. The conditions noted are these: compound concentration: 10 uM; treatment time: 48 h. The method, boiled down:
as §1

On to `O=C(OCC1OC(OC(=O)c2cc(O)c(O)c(OC(=O)c3cc(O)c(O)c(O)c3)c2)C(OC(=O)c2cc(O)c(O)c(OC(=O)c3cc(O)c(O)c(O)c3)c2)C(OC(=O)c2cc(O)c(O)c(OC(=O)c3cc(O)c(O)c(O)c3)c2)C1OC(=O)c1cc(O)c(O)c(OC(=O)c2cc(O)c(O)c(O)c2)c1)c1cc(O)c(O)c(OC(=O)c2cc(O)c(O)c(O)c2)c1` (stereo not given) [Tannic acid], for which the cell viability in the test on IL-6-GFP PC-9GR is 1.05 ± 0.11; in the test on IL-6-GFP PC-9, 1.2 ± 0.23.

On to `CC(=O)OC(C)OC(=O)C(C)c1ccc(-c2ccccc2)c(F)c1` (stereo not given) [Flurbiprofen Axetil], for which the values for the cell viability with IL-6-GFP PC-9GR and in the test on IL-6-GFP PC-9 were 1.17 ± 0.29 and 1.16 ± 0.038, respectively.

As to `COc1ccc2cc(C(C)C(=O)[O-])ccc2c1.[Na+]` (stereo not given) [Naproxen Sodium], the cell viability in the test with IL-6-GFP PC-9GR amounted to 1.36 ± 0.035; in the test on IL-6-GFP PC-9, 1.16 ± 0.16.

Take `CC(=O)OCC1OC(n2ccc(=O)[nH]c2=O)C(OC(C)=O)C1OC(C)=O` (stereo not given) [uridine triacetate]: the cell viability with IL-6-GFP PC-9GR is 1.59 ± 0.3; with IL-6-GFP PC-9, 1.175 ± 0.0034.

Regarding `Cc1nccn1CC1CCc2c(c3ccccc3n2C)C1=O.Cl` (stereo not given) [Ondansetron HCl], the cell viability is 1.24 ± 0.19 in the test on IL-6-GFP PC-9GR and 1.18 ± 0.093 in the test on IL-6-GFP PC-9.

Consider `Cc1ccc(C(C)C)c(O)c1` [Thymol], for which the cell viability in the test with IL-6-GFP PC-9GR was determined as 0.9 ± 0.16; with IL-6-GFP PC-9 it was 1.08 ± 0.2.

As to `CCC1(O)CC2CN(CCc3c([nH]c4ccccc34)C(C(=O)OC)(c3cc4c(cc3OC)N(C=O)C3C(O)(C(=O)OC)C(OC(C)=O)C5(CC)C=CCN6CCC43C65)C2)C1` (stereo not given) [Vincristine], the cell viability in the test on IL-6-GFP PC-9GR is 0.556 ± 0.22; in the test on IL-6-GFP PC-9 it was 0.631 ± 0.041.

As to `Nc1ccn(C2OC(CO)C(O)C2(F)F)c(=O)n1` (stereo not given) [Gemcitabine], the values for the cell viability in the test on IL-6-GFP PC-9GR and in the test on IL-6-GFP PC-9 were 0.5847 ± 0.0053 and 0.5589 ± 0.0046, respectively.

As for `C[Se]CC[C@H](N)C(=O)O` [L-SelenoMethionine], the cell viability worked out at 1.19 ± 0.22 with IL-6-GFP PC-9GR and 1.28 ± 0.098 in the test with IL-6-GFP PC-9.

Turning to `Nc1nc(F)nc2c1ncn2C1OC(COP(=O)(O)O)C(O)C1O` (stereo not given) [Fludarabine Phosphate], the results for the cell viability with IL-6-GFP PC-9GR and in the test with IL-6-GFP PC-9 were 0.174 ± 0.083 and 0.206 ± 0.052, respectively.

As to `O=C1OC(OC(=O)c2cccnc2Nc2cccc(C(F)(F)F)c2)c2ccccc21` (stereo not given) [Talniflumate], the cell viability came out at 1 ± 0.022 in the test on IL-6-GFP PC-9GR and 0.967 ± 0.02 in the test with IL-6-GFP PC-9.

Regarding `COC(=O)C(Cc1ccccc1)NC(=O)C(N)CC(=O)O` (stereo not given) [Aspartame], the cell viability in the test with IL-6-GFP PC-9GR was found to be 1.08 ± 0.091; in the test on IL-6-GFP PC-9, 0.819 ± 0.06.

On to `NC1CCCCC1N.O=C([O-])C(=O)[O-].[Pt+2]` (stereo not given) [Oxaliplatin], for which the figures for the cell viability in the test on IL-6-GFP PC-9GR and with IL-6-GFP PC-9 were 0.678 ± 0.016 and 1.2 ± 0.099, respectively.

Take `COc1cc2nccc(Oc3ccc(NC(=O)Nc4cc(C)on4)c(Cl)c3)c2cc1OC` [Tivozanib (AV-951)]: the cell viability was found to be 0.792 ± 0.15 in the test with IL-6-GFP PC-9GR and 0.353 ± 0.036 with IL-6-GFP PC-9.

As for `NCCNc1ccc(NCCN)c2c1C(=O)c1ccncc1C2=O.O=C(O)/C=C\C(=O)O.O=C(O)/C=C\C(=O)O` [Pixantrone Maleate], the cell viability worked out at 0.168 ± 0.39 with IL-6-GFP PC-9GR and 0.3518 ± 0.00067 in the test on IL-6-GFP PC-9.

In the case of `CCC1(O)CC2CN(CCc3c([nH]c4ccccc34)C(C(=O)OC)(c3cc4c(cc3OC)N(C=O)C3C(O)(C(=O)OC)C(OC(C)=O)C5(CC)C=CCN6CCC43C65)C2)C1.O=S(=O)(O)O` (stereo not given) [Vincristine sulfate], the cell viability with IL-6-GFP PC-9GR was 0.587 ± 0.086; in the test on IL-6-GFP PC-9, 0.553 ± 0.11.

Consider `CCC(C)C(=O)OC1CC(C)C=C2C=CC(C)C(CCC3CC(O)CC(=O)O3)C21` (stereo not given) [Lovastatin], for which the cell viability in the test with IL-6-GFP PC-9GR was 1.23 ± 0.028; in the test with IL-6-GFP PC-9, 0.619 ± 0.019.

With `Cc1ccc(C2OC(CO)C(O)C(O)C2O)cc1Cc1ccc(-c2ccc(F)cc2)s1.Cc1ccc(C2OC(CO)C(O)C(O)C2O)cc1Cc1ccc(-c2ccc(F)cc2)s1.O` (stereo not given) [Canagliflozin hemihydrate], the cell viability in the test with IL-6-GFP PC-9GR is 1.12 ± 0.2; in the test with IL-6-GFP PC-9, 0.932 ± 0.22.

Consider `CNC(=O)c1ccccc1Sc1ccc2c(/C=C/c3ccccn3)n[nH]c2c1` [Axitinib], for which the results for the cell viability in the test on IL-6-GFP PC-9GR and in the test with IL-6-GFP PC-9 were 0.712 ± 0.0072 and 0.532 ± 0.05, respectively.

Take `CC(C)CC(NC(=O)CNC(=O)c1cc(Cl)ccc1Cl)B1OC(=O)CC(CC(=O)O)(C(=O)O)O1` (stereo not given) [Ixazomib Citrate (MLN9708)]: the cell viability in the test on IL-6-GFP PC-9GR stood at 0.316 ± 0.3; in the test with IL-6-GFP PC-9, 0.339 ± 0.12.

As to `CC(=O)Nc1ccc(CC(=O)O)cc1` [Actarit], the cell viability in the test with IL-6-GFP PC-9GR turned out to be 1.61 ± 0.35; with IL-6-GFP PC-9 it was 1.15 ± 0.07.

`N#CCC(C1CCCC1)n1cc(-c2ncnc3[nH]ccc23)cn1` (stereo not given): the cell viability with IL-6-GFP PC-9GR was 1.08 and 1.17; with IL-6-GFP PC-9 it was 1.11 and 0.753.

On to `COc1cc(-c2coc3cc4c(c(OC)c3c2=O)OCO4)cc(OC)c1OC` [Irisflorentin], for which the cell viability with IL-6-GFP PC-9GR stood at 0.826 ± 0.2; in the test on IL-6-GFP PC-9, 1.04 ± 0.12.

For `CCC(C)n1ncn(-c2ccc(N3CCN(c4ccc(OCC5COC(Cn6cncn6)(c6ccc(Cl)cc6Cl)O5)cc4)CC3)cc2)c1=O` (stereo not given) [Itraconazole], the values for the cell viability in the test with IL-6-GFP PC-9GR and in the test with IL-6-GFP PC-9 were 0.797 ± 0.19 and 0.269 ± 0.17, respectively.

Turning to `CC(=O)Nc1ccc(OC(=O)c2ccccc2OC(C)=O)cc1` [Benorylate], the figures for the cell viability in the test on IL-6-GFP PC-9GR and in the test on IL-6-GFP PC-9 were 1.54 ± 0.41 and 1.13 ± 0.046, respectively.

In the case of `COc1cc(Nc2c(C#N)cnc3cc(OCCCN4CCN(C)CC4)c(OC)cc23)c(Cl)cc1Cl` [Bosutinib (SKI-606)], the cell viability with IL-6-GFP PC-9GR was found to be 0.448 ± 0.011; in the test with IL-6-GFP PC-9, 0.429 ± 0.064.

As to `OCC1OC(c2ccc(F)c(Cc3cc4ccccc4s3)c2)C(O)C(O)C1O` (stereo not given) [Ipragliflozin (ASP1941)], the results for the cell viability with IL-6-GFP PC-9GR and in the test on IL-6-GFP PC-9 were 0.779 ± 0.068 and 1.06 ± 0.12, respectively.

For the molecule `COc1ccc2cc1Oc1ccc(cc1)CC1c3cc(c(OC)cc3CCN1C)Oc1c(OC)c(OC)cc3c1C(C2)N(C)CC3` (stereo not given) [Tetrandrine], the cell viability in the test on IL-6-GFP PC-9GR is 1.15 ± 0.36; in the test on IL-6-GFP PC-9, 1.3 ± 0.043.

Consider `CN(C)c1cc(CNCC(C)(C)C)c(O)c2c1CC1CC3C(N(C)C)C(O)=C(C(N)=O)C(=O)C3(O)C(O)=C1C2=O.Cc1ccc(S(=O)(=O)O)cc1` (stereo not given) [Omadacycline tosylate], for which the figures for the cell viability in the test with IL-6-GFP PC-9GR and in the test with IL-6-GFP PC-9 were 1.02 ± 0.039 and 1.3 ± 0.11, respectively.

With `COC1CC2CCC(C)C(O)(O2)C(=O)C(=O)N2CCCCC2C(=O)OC(C(C)CC2CCC(OC(=O)C(C)(CO)CO)C(OC)C2)CC(=O)C(C)/C=C(\C)C(O)C(OC)C(=O)C(C)CC(C)/C=C/C=C/C=C/1C` (stereo not given), the cell viability with IL-6-GFP PC-9GR was 0.524 ± 0.54; in the test with IL-6-GFP PC-9, 0.698 ± 0.12.
